Columns and labels:
Details in all cases: concentration: 1 μM, replicates: in singlicate; n = 1
CDC2L2 = system: CDC2L2
CDC2L5 = system: T1, CDC2L5
T1 construct: gene CDK13

CDK11 = system: T2, CDK11
T2 construct: gene CDK19

CDK2 = system: CDK2
CDK3 = system: CDK3
CDK4-cyclinD1 = system: CDK4-cyclinD1
CDK4-cyclinD3 = system: CDK4-cyclinD3
CDK4 = system: CDK4
CDK5 = system: CDK5
CDK7 = system: CDK7
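Also: KINOMEscan kinase panel screen.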

| SMILES | %Inh (CDC2L2) [%] | %Inh (CDC2L5) [%] | %Inh (CDK11) [%] | %Inh (CDK2) [%] | %Inh (CDK3) [%] | %Inh (CDK4-cyclinD1) [%] | %Inh (CDK4-cyclinD3) [%] | %Inh (CDK4) [%] | %Inh (CDK5) [%] | %Inh (CDK7) [%] |
| --- | --- | --- | --- | --- | --- | --- | --- | --- | --- | --- |
| CC(C)c1nc(-c2ccc(F)c(NS(=O)(=O)c3c(F)cccc3F)c2)c(-c2ccnc(Nc3ccc(N4CCOCC4)nc3)n2)s1 [GSK1804250] | 0 | 0 | 2 | 95.5 | 35 | 26 | 0 | 87 | 51 | 10 |
| CN(c1ccc(F)c(NC(=O)c2cccc(OC(C)(C)C#N)c2Cl)c1)c1ccc2nc(NC(=O)C3CC3)sc2n1 | 0 | 0 | 0 | 0 | 1 | 4 | 7 | 12 | 0 | 24 |
| CN(C)CCOc1ccc(-c2cc(-c3ccc(Cl)c(O)c3)c(-c3ccncc3)[nH]2)cc1.Cl.Cl [SB-684387] | 14 | 0 | 6 | 0 | 0 | 9 | 15 | 39 | 0 | 21 |
| Cc1cc(-c2ccnc(Nc3cccc(C#N)c3)n2)cc(C)c1O [GSK1440913] | 51 | 0 | 0 | 68 | 30 | 42 | 22 | 0 | 18 | 61 |
| CN(C)CCNS(=O)(=O)c1ccc(-c2ccnc3[nH]ccc23)cc1 [GSK977620] | 0 | 0 | 5 | 0 | 0 | 0 | 0 | 11 | 0 | 45 |
| CCNc1nccc(-c2c(-c3ccc(F)cc3)ncn2C2CCN(C)CC2)n1 | 16 | 0 | 19 | 0 | 0 | 0 | 0 | 0 | 0 | 0 |
| NCCC(NC(=O)c1cc(Br)c(-c2ccnc3[nH]ccc23)s1)c1ccccc1.O=C(O)C(F)(F)F.O=C(O)C(F)(F)F (stereo not drawn) [GSK1307810] | 6 | 0 | 58 | 0 | 6 | 38 | 0 | 27 | 0 | 47 |
| CN1CCN(Cc2ccc(NC(=O)Nc3ccc(N(C)c4ccnc(Nc5ccc(CS(C)(=O)=O)cc5)n4)cc3)cc2)CC1.Cl [GW827654] | 38 | 99.8 | 60 | 16 | 0 | 50 | 97.8 | 65 | 58 | 53 |
| O=C(Nc1n[nH]c2nc(-c3ccccc3)ccc12)C1CC1 [SB-708999] | 0 | 27 | 0 | 45 | 35 | 61 | 0 | 12 | 2 | 10 |
| CC(C)c1nc(-c2cccc(NS(=O)(=O)c3c(F)cccc3F)c2)c(-c2ccnc(Nc3ccc(N4CCOCC4)nc3)n2)s1.Cl [GSK1723980] | 0 | 79 | 0 | 99.1 | 99.7 | 96.2 | 56 | 94.4 | 98.9 | 62 |
| Cc1cc(-c2c(-c3ccc(F)cc3)ncn2CCCN2CCOCC2)nc(N)n1 [SB-222517] | 8 | 0 | 22 | 0 | 18 | 0 | 0 | 24 | 14 | 11 |
| COc1cc(Nc2ccnc3cc(-c4ccncc4)ccc23)cc(OC)c1OC.Cl [GW494610] | 0 | 0 | 2 | 1 | 1 | 39 | 0 | 27 | 0 | 0 |
| CS(=O)(=O)c1cccc(CNc2nc(Nc3ccc4c(c3)CCC(=O)N4)ncc2C(F)(F)F)c1 | 0 | 0 | 0 | 30 | 12 | 0 | 0 | 6 | 22 | 80 |
| N#CC1(c2cccc(C(=O)Nc3cccc(Oc4ccc5nc(NC(=O)C6CC6)sc5n4)c3)c2)CC1 | 0 | 6 | 24 | 0 | 0 | 15 | 1 | 0 | 0 | 12 |
| CN(c1ccc(NC(=O)Nc2cccc(Cl)c2)cc1)c1ccnc(N)n1.Cl [GW830707] | 12 | 43 | 77 | 9 | 0 | 57 | 0 | 4 | 5 | 24 |
